Records with an inconclusive call do not appear. Active and inactive are the calls of the source. Calls come from the whole dose curve; as a rule, active = well fitted curve in the direction sought with a large enough effect; inconclusive = small, poorly fitted or top-dose-only effect, or another doubt; inactive = no such curve, though single readings can be large; an effect the other way counts as inactive or inconclusive.
Legend:
Furin (Homo sapiens) = Furin (Homo sapiens) (UniProt P09958); assay: Furin counterscreen qHTS for Zika virus inhibitors (AID 1347149); conditions: furin enzymatic counterscreen, fluorogenic substrate; series mostly up to 114 µM; note: nearly all actives have a fitted effect of over 70% in size; note: potency is the fitted concentration of half-maximal effect
Summary of the method: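 Counterscreen measures cleavage of 2 microM BOC-RVRR-AMC, below its ~15 microM Km, by 5 nM full-length human furin at pH 7.0 after a 15-min compound preincubation. Inhibition derives from the 15-min fluorescence increase at 37C.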

[1] = Confirmatory screen GU Rhodamine qHTS for Zika virus inhibitors qHTS (AID 1347157); conditions: purified enzyme assay, Rhodamine110 substrate fluorescence, 15 min; series mostly up to 114 µM; note: nearly all actives have a fitted effect of over 70% in size
Summary of the method: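 Buffer 10 mM Tris-HCl pH 8.0, 0.01% Tween 20. Unlinked protease 25 nM; compound preincubation 15 min, RT, protected from light. Substrate Rhod110, 1.5 microM; ~15% conversion in 15 min.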

[2] = Confirmatory screen NINDS Rhodamine qHTS for Zika virus inhibitors (AID 1347161); conditions: purified enzyme assay, Rhodamine110 substrate fluorescence, 15 min; series mostly up to 114 µM;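 note: purified Zika NS2B-NS3 protease with linked NS2B cofactor domain and Rhodamine110 peptide substrate; nearly all actives have a fitted effect of over 60% in size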
Summary of the method: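 qHTS dose-response: 25 nM linked protease, pH 8.0 Tris/Tween buffer, cpd titration, 15 min RT preinc, 1.5 microM Rhod110 peptide, 15 min reaction (~15% conversion), Ex480/Em540; 4-parameter Hill fit.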

[3] = Tertiary RLuc qRT-PCR qHTS assay for Zika virus inhibitors (AID 1347169); conditions: infected Vero cells, reporter luminescence, 48-72 h; series mostly up to 1.74 µM; note: top concentration of the series differs between compounds; nearly all actives have a fitted effect of over 55% in size
Summary of the method: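 Inhibition of ZIKV-RLuc replication in Vero cells, read as Renilla luminescence 1-1.5 hrs after live-cell substrate addition, following 48-72 hrs infection at MOI 1-2 in presence of compound.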

Measured: Potency

Furin (Homo sapiens), sequence (P09958 whole entry, looked up): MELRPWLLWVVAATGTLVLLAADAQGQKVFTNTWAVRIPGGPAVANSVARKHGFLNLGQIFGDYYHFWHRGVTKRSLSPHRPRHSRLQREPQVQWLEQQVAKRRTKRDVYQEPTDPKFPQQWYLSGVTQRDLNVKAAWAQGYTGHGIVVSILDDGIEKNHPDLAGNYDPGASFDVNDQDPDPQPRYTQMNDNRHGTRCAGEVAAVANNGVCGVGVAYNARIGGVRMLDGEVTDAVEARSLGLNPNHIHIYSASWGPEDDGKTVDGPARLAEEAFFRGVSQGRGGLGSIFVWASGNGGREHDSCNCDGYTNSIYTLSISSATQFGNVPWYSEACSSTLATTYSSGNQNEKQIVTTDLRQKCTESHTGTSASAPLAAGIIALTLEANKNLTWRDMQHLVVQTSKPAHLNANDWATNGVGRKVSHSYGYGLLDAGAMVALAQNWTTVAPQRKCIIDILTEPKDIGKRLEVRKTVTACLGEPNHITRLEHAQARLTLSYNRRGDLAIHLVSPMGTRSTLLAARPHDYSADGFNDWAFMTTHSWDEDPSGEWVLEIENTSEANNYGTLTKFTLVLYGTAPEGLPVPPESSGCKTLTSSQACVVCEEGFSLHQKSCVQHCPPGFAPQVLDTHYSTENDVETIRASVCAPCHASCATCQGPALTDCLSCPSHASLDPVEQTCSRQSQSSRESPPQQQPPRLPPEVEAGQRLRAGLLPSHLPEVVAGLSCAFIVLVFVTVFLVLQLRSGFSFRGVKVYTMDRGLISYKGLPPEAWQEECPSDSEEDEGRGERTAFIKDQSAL

CCOc1ccccc1NC(=O)c1ccc2oc(=O)c(S(=O)(=O)c3ccc(F)cc3)cc2c1
inactive: Furin (Homo sapiens) | [1] | [2] | [3]

Cc1csc2nc(COC(=O)c3ccccc3NC(=O)c3ccc(C(C)(C)C)cc3)cc(=O)n12
active: Furin (Homo sapiens) 37.3 µM
inactive: [1] | [2] | [3]

COC(=O)c1c(NC(=O)c2cc3nc(-c4ccc(Br)cc4)cc(C(F)(F)F)n3n2)sc2c1CCCC2
inactive: Furin (Homo sapiens) | [1] | [2] | [3]

Source: PubChem BioAssay (NCATS)
